Records with an inconclusive call do not appear. Calls of active or inactive are those of the source. Calls follow the shape of the dose curve; as a rule, active = well fitted curve in the direction sought with a large enough effect; inconclusive = small, poorly fitted or top-dose-only effect, or another doubt; inactive = no such curve, though single readings can be large; an effect the other way counts as inactive or inconclusive.
Key:
NIH3T3 [1] = assay: Cytotoxic Profiling of Annotated Libraries Using Quantitative High-Throughput Screening (AID 1296008); details: Five cell lines viability, CellTiter-Glo ATP luminescence, 48-72 h; max response: stronger effect = lower value; also: nearly all actives have a fitted effect of over 60% in size
How it was run: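 Compounds were pin-transferred onto cells and incubated 48 or 72 hr at 37 degree Celsius, 95% humidity. CellTiter-Glo was added, plates sat 10 min at room temperature, then ATP-coupled luminescence was imaged as the viability read-out.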

HACAT = assay: qHTS assay to identify novel small-molecules to repurpose for Merkel cell carcinoma treatment (AID 1296009); details: MCC and control cell lines, CellTiter-Glo viability, 72 h; at 44.8 µM (top of the series) unless noted; also: nearly all actives have a fitted effect of over 60% in size
How it was run: (§1)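 qHTS format: cells treated with library compounds in DMSO across 8 (NPC) or 11 (MIPE) concentrations. Readout after 72 hr at 37 degree celsius was CellTiter-Glo luminescence.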

MCC-13 = assay: as above; details: MCC and control cell lines, CellTiter-Glo viability, 72 h; series mostly up to 46 µM
How it was run: as §1

MCC-26 = assay: as above; details: MCC and control cell lines, CellTiter-Glo viability, 72 h; series mostly up to 46 µM
How it was run: as §1

MKL-1 = assay: as above; details: MCC and control cell lines, CellTiter-Glo viability, 72 h; series mostly up to 46 µM
How it was run: as §1

MKL-2 = assay: as above; details: MCC and control cell lines, CellTiter-Glo viability, 72 h; series mostly up to 46 µM
How it was run: as §1

NIH3T3 [2] = assay: as above; details: MCC and control cell lines, CellTiter-Glo viability, 72 h; at 44.8 µM (top of the series) unless noted
How it was run: as §1

UISO = assay: as above; details: MCC and control cell lines, CellTiter-Glo viability, 72 h; series mostly up to 46 µM
How it was run: as §1

WaGa = assay: as above; details: MCC and control cell lines, CellTiter-Glo viability, 72 h; series mostly up to 46 µM
How it was run: as §1

C33A = assay: Primary qHTS to identify gynecologic anti-cancer compounds using libraries of approved drugs and bioactive compounds (AID 1345084); details: Gynecologic cancer cell panel viability, ATPlite luminescence, 48 h; series mostly up to 57.5 µM; also: nearly all actives have a fitted effect of over 55% in size
How it was run: (§2)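 Five-point cytotoxicity, 48 h drug exposure at 37 C, 5% CO2, on cells seeded 16 h beforehand. ATP content read by ATPlite luminescence.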

CAOV3 = assay: as above; details: Gynecologic cancer cell panel viability, ATPlite luminescence, 48 h; series mostly up to 57.5 µM
How it was run: as §2

CASKI = assay: as above; details: Gynecologic cancer cell panel viability, ATPlite luminescence, 48 h; series mostly up to 57.5 µM
How it was run: as §2

Es-2 = assay: as above; details: Gynecologic cancer cell panel viability, ATPlite luminescence, 48 h; series mostly up to 57.5 µM
How it was run: as §2

HeLa = assay: as above; details: Gynecologic cancer cell panel viability, ATPlite luminescence, 48 h; series mostly up to 57.5 µM
How it was run: as §2

Hek293T [3] = assay: as above; details: Gynecologic cancer cell panel viability, ATPlite luminescence, 48 h, control line for the selectivity index; series mostly up to 57.5 µM
How it was run: as §2

JEG-3 = assay: as above; details: Gynecologic cancer cell panel viability, ATPlite luminescence, 48 h; series mostly up to 57.5 µM
How it was run: as §2

OV90 = assay: as above; details: Gynecologic cancer cell panel viability, ATPlite luminescence, 48 h; series mostly up to 57.5 µM
How it was run: as §2

PA-1 = assay: as above; details: Gynecologic cancer cell panel viability, ATPlite luminescence, 48 h; series mostly up to 57.5 µM
How it was run: as §2

SKOV3 = assay: as above; details: Gynecologic cancer cell panel viability, ATPlite luminescence, 48 h; series mostly up to 57.5 µM
How it was run: as §2

HEK293T [4] = assay: qHTS assay to identify novel small-molecules to repurpose for Merkel cell carcinoma treatment (AID 1296009); details: MCC and control cell lines, CellTiter-Glo viability, 72 h; at 44.8 µM (top of the series) unless noted; also: nearly all actives have a fitted effect of over 60% in size
How it was run: as §1
% is scaled to controls: 0 for no effect and ±100 for the full control effect.

CN1CCC(=C2c3ccccc3CCc3cccnc32)CC1
inactive: outcome (NIH3T3 [1]) | outcome (HACAT) | Potency (MCC-13) | Potency (MCC-26) | Potency (MKL-1) | Potency (MKL-2) | outcome (NIH3T3 [2]) | Potency (UISO) | Potency (WaGa) | Potency (C33A) | Potency (CAOV3) | Potency (CASKI) | Potency (Es-2) | Potency (HeLa) | Potency (Hek293T [3]) | Potency (JEG-3) | Potency (OV90) | Potency (PA-1) | Potency (SKOV3)

COc1ccc2c(c1)CCCC2=O
inactive: outcome (NIH3T3 [1]) | outcome (HACAT) | Potency (MCC-13) | Potency (MCC-26) | Potency (MKL-1) | Potency (MKL-2) | outcome (NIH3T3 [2]) | Potency (UISO) | Potency (WaGa) | Potency (C33A) | Potency (CAOV3) | Potency (CASKI) | Potency (Es-2) | Potency (HeLa) | Potency (Hek293T [3]) | Potency (JEG-3) | Potency (OV90) | Potency (PA-1)

CC(C)NC(=O)c1ccc(C=O)cc1
inactive: max response (NIH3T3 [1]) 3.81% | outcome (HACAT) | outcome (HEK293T [4]) | Potency (MCC-13) | Potency (MCC-26) | Potency (MKL-1) | Potency (MKL-2) | Potency (UISO) | Potency (WaGa) | Potency (C33A) | Potency (CAOV3) | Potency (CASKI) | Potency (Es-2) | Potency (HeLa) | Potency (Hek293T [3]) | Potency (JEG-3) | Potency (OV90) | Potency (PA-1) | Potency (SKOV3)

Cc1cc(CCCOc2c(C)cc(-c3noc(C(F)(F)F)n3)cc2C)on1
inactive: outcome (NIH3T3 [1]) | outcome (HACAT) | Potency (MCC-13) | Potency (MCC-26) | Potency (MKL-1) | Potency (MKL-2) | outcome (NIH3T3 [2]) | Potency (UISO) | Potency (C33A) | Potency (CAOV3) | Potency (CASKI) | Potency (Es-2) | Potency (HeLa) | Potency (Hek293T [3]) | Potency (JEG-3) | Potency (OV90) | Potency (PA-1) | Potency (SKOV3)

O=c1[nH]c2ccccc2c(=O)n1CCCl
inactive: outcome (NIH3T3 [1]) | outcome (HACAT) | Potency (MCC-13) | Potency (MCC-26) | Potency (MKL-1) | Potency (MKL-2) | outcome (NIH3T3 [2]) | Potency (UISO) | Potency (WaGa) | Potency (C33A) | Potency (CAOV3) | Potency (CASKI) | Potency (Es-2) | Potency (Hek293T [3]) | Potency (JEG-3) | Potency (OV90) | Potency (PA-1) | Potency (SKOV3)

NS(=O)(=O)c1cc(C(=O)NN2C[C@H]3[C@H]4CCC(C4)[C@H]3C2)ccc1Cl
inactive: outcome (NIH3T3 [1]) | outcome (HACAT) | Potency (MCC-13) | Potency (MCC-26) | Potency (MKL-1) | Potency (MKL-2) | outcome (NIH3T3 [2]) | Potency (UISO) | Potency (WaGa) | Potency (C33A) | Potency (CAOV3) | Potency (CASKI) | Potency (Es-2) | Potency (HeLa) | Potency (Hek293T [3]) | Potency (JEG-3) | Potency (OV90) | Potency (PA-1) | Potency (SKOV3)

CC(C)=CCC/C(C)=C/CC/C(C)=C/CCC(=O)OC/C=C(\C)CCC=C(C)C
inactive: outcome (NIH3T3 [1]) | outcome (HACAT) | Potency (MCC-13) | Potency (MCC-26) | Potency (MKL-1) | Potency (MKL-2) | outcome (NIH3T3 [2]) | Potency (UISO) | Potency (WaGa) | Potency (C33A) | Potency (CAOV3) | Potency (CASKI) | Potency (Es-2) | Potency (HeLa) | Potency (Hek293T [3]) | Potency (JEG-3) | Potency (OV90) | Potency (PA-1) | Potency (SKOV3)

COc1ccccc1N1CCN(CC(O)COc2cc(OC)c(OC)c(OC)c2)CC1 (stereo not given)
inactive: max response (NIH3T3 [1]) -5.07% | outcome (HACAT) | Potency (MCC-13) | Potency (MCC-26) | Potency (MKL-1) | Potency (MKL-2) | Potency (UISO) | Potency (WaGa) | Potency (C33A) | Potency (CAOV3) | Potency (CASKI) | Potency (Es-2) | Potency (HeLa) | Potency (Hek293T [3]) | Potency (JEG-3) | Potency (OV90) | Potency (PA-1) | Potency (SKOV3)

CCOC(=O)NNc1nncc2ccccc12
inactive: max response (NIH3T3 [1]) 3.89% | outcome (HACAT) | Potency (MCC-13) | Potency (MCC-26) | Potency (MKL-1) | Potency (MKL-2) | Potency (UISO) | Potency (WaGa) | Potency (C33A) | Potency (CAOV3) | Potency (CASKI) | Potency (Es-2) | Potency (HeLa) | Potency (Hek293T [3]) | Potency (JEG-3) | Potency (OV90) | Potency (PA-1) | Potency (SKOV3)

CCN(CC)CC(=O)Nc1c(C)cccc1C(=O)OC
inactive: max response (NIH3T3 [1]) 1.11% | outcome (HACAT) | Potency (MCC-13) | Potency (MCC-26) | Potency (MKL-1) | Potency (MKL-2) | Potency (UISO) | Potency (WaGa) | Potency (C33A) | Potency (CAOV3) | Potency (CASKI) | Potency (Es-2) | Potency (HeLa) | Potency (Hek293T [3]) | Potency (JEG-3) | Potency (OV90) | Potency (PA-1) | Potency (SKOV3)

Cc1cccc(OCC(O)CNC(C)(C)C)c1C (stereo not given)
inactive: max response (NIH3T3 [1]) 0.115% | outcome (HACAT) | Potency (MCC-13) | Potency (MCC-26) | Potency (MKL-1) | Potency (MKL-2) | Potency (UISO) | Potency (WaGa) | Potency (C33A) | Potency (CAOV3) | Potency (CASKI) | Potency (Es-2) | Potency (HeLa) | Potency (Hek293T [3]) | Potency (JEG-3) | Potency (OV90) | Potency (PA-1) | Potency (SKOV3)

CCCC(=O)OCOC(=O)C1=C(C)NC(C)=C(C(=O)OC)C1c1cccc(Cl)c1Cl (stereo not given)
inactive: max response (NIH3T3 [1]) 0.493% | outcome (HACAT) | Potency (MCC-13) | Potency (MCC-26) | Potency (MKL-1) | Potency (MKL-2) | Potency (UISO) | Potency (WaGa) | Potency (C33A) | Potency (CAOV3) | Potency (CASKI) | Potency (Es-2) | Potency (HeLa) | Potency (Hek293T [3]) | Potency (JEG-3) | Potency (OV90) | Potency (PA-1)

COC(=O)C1=C(C)NC(C)=C(C(=O)OCCc2ccc(N3CCN(C(c4ccccc4)c4ccccc4)CC3)cc2)C1c1cccc([N+](=O)[O-])c1 (stereo not given)
inactive: max response (NIH3T3 [1]) -0.486% | outcome (HACAT) | Potency (MCC-13) | Potency (MCC-26) | Potency (MKL-1) | Potency (MKL-2) | Potency (UISO) | Potency (WaGa) | Potency (C33A) | Potency (CAOV3) | Potency (CASKI) | Potency (Es-2) | Potency (HeLa) | Potency (Hek293T [3]) | Potency (JEG-3) | Potency (OV90) | Potency (PA-1) | Potency (SKOV3)

C/C=C(/C(=C/C)c1ccc(OC(C)=O)cc1)c1ccc(OC(C)=O)cc1
inactive: max response (NIH3T3 [1]) -0.599% | outcome (HACAT) | Potency (MCC-13) | Potency (MCC-26) | Potency (MKL-1) | Potency (MKL-2) | Potency (UISO) | Potency (WaGa) | Potency (C33A) | Potency (CAOV3) | Potency (CASKI) | Potency (Es-2) | Potency (HeLa) | Potency (Hek293T [3]) | Potency (JEG-3) | Potency (OV90) | Potency (PA-1) | Potency (SKOV3)

Source: PubChem BioAssay (NCATS)
